Rows were chosen to be rich in hits. Some 9% of all compounds tested hit in one or more screens of this group.
Luc counter: blocks Kinase-Glo luciferase, a counter-screen artifact. Kinase-Glo luciferase, ATP luminescence, 8 min. Potency, µM (titrated, usually from 38.3 µM), inactives show top-dose activity change, negative = inhibition, usual class: inhibitors. Q27757. AID 1379. 200,000 tested, 0.28% active; also: % is scaled to controls: 0 for no effect and ±100 for the full control effect; nearly all actives have a fitted effect of over 60% in size
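Compounds were added to a substrate mix at pH 7.2 (50 mM imidazole, 10 uM ATP, within the enzyme's linear range), followed by Kinase-Glo detection reagent; luminescence was measured after 8 minutes at ambient temperature.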
HttQ103 aggreg: inhibitors of mutant huntingtin aggregate formation in PC12 cells | 220,000 tested, 1.1% active | PC12 HttQ103-GFP aggregates, Acumen cytometry, 40 h | Potency, µM (doses to about 46.1 µM), without a hit: at the highest dose activity change, negative = inhibition, most hits filed as inhibitors | AID 1688; also: % is scaled to controls: 0 for no effect and ±100 for the full control effect; nearly all actives have a fitted effect of over 60% in size
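PC12 cells stably carrying ecdysone-inducible HTT exon 1 Q103–GFP were induced with tebufenozide (100 nM final) and treated with library compounds in titration. GFP aggregates in lysates were counted by laser scanning cytometry.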
ALDH1A1 inh: inhibitors of human aldehyde dehydrogenase 1A1. 220,000 tested, 7.3% active. P00352. Purified ALDH1A1, NADH fluorescence, propionaldehyde substrate. AID 1030. Potency, µM (highest dose often 75.3 µM), without a hit: top-dose activity, negative = inhibition, actives largely listed as inhibitors; active = well fitted inhibition curve with a large enough effect, not every such curve was filed as active; inconclusive = small, poorly fitted or top-dose-only effect, or another doubt; inactive = no such curve, though single readings can be large or run the other way;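 also: plate controls were no enzyme wells and a reference inhibitor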
Target sequence (P00352 whole entry, looked up): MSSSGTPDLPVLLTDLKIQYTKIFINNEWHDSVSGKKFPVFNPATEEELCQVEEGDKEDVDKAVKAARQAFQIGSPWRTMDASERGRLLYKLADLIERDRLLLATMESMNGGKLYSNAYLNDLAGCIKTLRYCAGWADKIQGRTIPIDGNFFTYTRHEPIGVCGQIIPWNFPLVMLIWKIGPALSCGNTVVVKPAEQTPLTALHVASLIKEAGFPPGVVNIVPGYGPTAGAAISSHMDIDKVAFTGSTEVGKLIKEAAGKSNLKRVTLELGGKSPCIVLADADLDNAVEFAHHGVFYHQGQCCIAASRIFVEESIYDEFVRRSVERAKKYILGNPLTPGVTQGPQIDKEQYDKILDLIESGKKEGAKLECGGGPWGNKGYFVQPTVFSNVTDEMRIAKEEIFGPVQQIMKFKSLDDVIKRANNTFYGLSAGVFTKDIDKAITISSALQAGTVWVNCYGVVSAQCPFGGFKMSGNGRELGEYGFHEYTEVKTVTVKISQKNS
HPGD block: blocks human HPGD enzyme activity; P15428; purified HPGD, NADH fluorescence kinetic, PGE2 substrate; Potency, µM, for inactives: at the top dose activity change, negative = inhibition, hits mostly inhibitors; 150,000 tested, 4.3% active; AID 894; active = well fitted inhibition curve with a large enough effect, not every such curve was filed as active; inconclusive = small, poorly fitted or top-dose-only effect, or another doubt; inactive = no such curve, though single readings can be large or run the other way; also: % is scaled to controls: 0 for no effect and ±100 for the full control effect
Target sequence (P15428 whole entry, looked up): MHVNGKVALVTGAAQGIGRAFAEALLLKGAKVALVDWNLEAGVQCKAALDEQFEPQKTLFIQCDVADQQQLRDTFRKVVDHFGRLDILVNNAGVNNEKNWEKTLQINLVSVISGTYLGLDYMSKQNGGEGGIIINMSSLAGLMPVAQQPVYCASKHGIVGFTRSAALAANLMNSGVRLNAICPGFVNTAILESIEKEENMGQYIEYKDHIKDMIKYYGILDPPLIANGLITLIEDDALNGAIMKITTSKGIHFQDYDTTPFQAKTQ
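20 nM HPGD preincubated 15 min at room temperature with compound in 50 mM Tris-HCl pH 8, 0.01% Tween 20. Started with 1 mM NAD+ and 30 uM prostaglandin E2; NADH fluorescence (360/450 nm) read 5 times over 30-s intervals, last minus first.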
LMNA splice mod: changes lamin A minigene splicing in HeLa cells. HeLa LMNA splicing GFP/RFP minigene ratio, 48 h. 200,000 tested, 0.01% active. AID 1487. Potency, µM (doses to about 46.1 µM), without a hit: top-dose ratio change, negative = inhibition, most hits filed as inhibitors; active = well fitted inhibition curve with a large enough effect in the signal ratio, with a control signal flat, not every such curve was filed as active; inconclusive = small, poorly fitted or top-dose-only effect, or effect the other way, or a change in a side signal; the % refers to the signal ratio; also: % is scaled to controls: 0 for no effect and ±100 for the full control effect
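S3 HeLa cells stably expressing lamin A-EGFP splicing minigene plus DsRed2, 600 cells/well, 48 h compound exposure at 37C. Laser-scanning cytometry; analysed as GFP (500-530 nm)/RFP (575-640 nm) total intensity ratio; 0.5% DMSO vehicle.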
HTT cytoprotect: cytoprotection in Huntington HTT-Q103 PC12 cell model. PC12 HTT-Q103 induced, cytoprotection, ATP luminescence, 40 h. Potency, µM (doses to about 56.4 µM), without a hit: cytoprotection (ATP increase), actives largely listed as activators. 230,000 tested, 0.14% active; also: % of control where 0% means no effect; nearly all actives have a fitted effect of over 45% in size
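Huntington model: PC12 line, ecdysone-inducible HTTQ103 exon1–GFP, tebufenozide 100 nM. Test articles in a dose series. Endpoint luminescence from cellular ATP.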
* hit, by the source's call; ? = inconclusive; . = no result given; [ ] = remark or other dose. Unless noted, calls follow the shape of the dose curve; as a rule, active = well fitted curve in the direction sought with a large enough effect; inconclusive = small, poorly fitted or top-dose-only effect, or another doubt; inactive = no such curve, though single readings can be large; an effect the other way counts as inactive or inconclusive. Potency is read from the fitted curve at half-maximal effect.

SMILES	Luc counter	HttQ103 aggreg	ALDH1A1 inh	HPGD block	LMNA splice mod	HTT cytoprotect
CCOC(=O)Cn1c(=N)n(CCOc2ccc(F)cc2)c2ccccc21	.	10%[9.22 µM]	.	.	.	-12%[10 µM]
Cc1ccc(NC(=O)CNc2ccc(OC(C)C)cc2)c(C)c1	-1%	3%	4.5µM*	-10%	-15%	-4%[10 µM]
CCOc1ccc(NC(=O)CC(NCc2ccccn2)C(=O)O)cc1 (configuration not stated)	.	6%	2%	.	.	-7%
Oc1ccc(Br)cc1-c1cc(-c2ccccc2F)[nH]n1	-3%	-5%	2%	4.5µM*	-2%	-13%
O=C(CNC(c1ccccc1)c1ccccc1)Nc1c(F)cccc1F	-1%	-10%	-1%	1%	-1%	1.3µM*
Cc1ccc(S(=O)(=O)N2c3ccc(S(N)(=O)=O)cc3CC2C)cc1 (configuration not stated)	-1%	5%	25µM*	-6%	3%	-5%[0.074 µM]
Cc1cccc(NC(=O)c2c([N+](=O)[O-])c(C(C)(C)C)nn2C)c1	-6%	-5%	-7%	-8%	2%	-3%[10 µM]
O=C1N/C(=N\N=C\c2cccs2)SC1Cc1ccc(Cl)cc1Cl (configuration not stated)	1%	-9%	4%	-8%	?	-1%[10 µM]
Cc1ccc(CNC(=O)CSc2n[nH]c(N)n2)cc1	-2%	3%	-5%	1%	16%	-8%[10 µM]
CCCS(=O)(=O)N1CCC(C(=O)NCCCN2CCC(Cc3ccccc3)CC2)CC1	-2%	15%	8%	-3%	-6%	2%
S=C(NCCN1CCOCC1)Nc1ccc(Cl)cc1Cl	0%	?	5%	-15%	0%	6%[10 µM]
COc1ccc(N2CSC3=C(C#N)C(c4cc(OC)ccc4OC)CC(=O)N3C2)c(OC)c1 (configuration not stated)	0%	-6%	8.9µM*	7.9µM*	-5%	-27%
Cc1ccc(N=Nc2c(=O)[nH]n3c(=O)cc(C)[nH]c23)cc1	?	17%	?	20µM*	-12%	-57%[10 µM]
COC(=O)c1[nH]c2ccccc2c1NS(=O)(=O)c1ccc(F)c(C)c1	-2%	-16%	4%	-8%	?	-13%
CSc1nnc2c3ccccc3n(CCc3ccccc3)c2n1	0%	?	8.9µM*	-28%	?	-13%[10 µM]
CCOC(=O)c1ccc(Nc2ncnc3ccc(C)cc23)cc1	-4%	-17%	?	?	26%	-10%
Cc1cccc(NC(=O)N(Cc2cc3cc(C)ccc3[nH]c2=O)CC2COCCO2)c1 (configuration not stated)	-1%	-5%[9.22 µM]	32µM*	.	.	-20%[10 µM]
O=C(NC(=S)NNS(=O)(=O)c1ccc(Cl)cc1)c1cccnc1	0%	.	7.9µM*	.	.	.
O=C1OC(/C=C/c2ccc(Cl)cc2)=NC/1=C/c1ccco1	-3%	1%	2µM*	-10%	-13%	-5%[10 µM]
[N-]=[N+]=NC1C[C@H](n2ccc(=O)[nH]c2=O)O[C@@H]1CO (some centres not stated)	-1%	-8%	2%	-11%	-3%	.
O=S(=O)(c1ccc(N2CCCCCC2)nc1)N1CCCC1	-1%	9%	10%	.	.	.
O=C(NCCN1CCOCC1)c1ccccc1Oc1ccccc1	0%	-13%	1%	-9%	1%	18%[10 µM]
CCCCN(C(=O)CSc1nncn1-c1ccccc1OC)c1c(N)n(Cc2ccccc2)c(=O)[nH]c1=O	-3%	17%	2.2µM*	.	-7%[46 µM]	-1%
CNC(=O)C1(C)C=CCN1C(=O)OC (configuration not stated)	0%	.	4%	-1%	.	-6%
Cc1cccc(/C=C/C(=O)c2ccc(NC3=NCCCS3)cc2)c1	0%	24%	-12%	-22%	?	-15%[10 µM]
SMILES	Luc counter	HttQ103 aggreg	ALDH1A1 inh	HPGD block	LMNA splice mod	HTT cytoprotect
CC(C)(C)NC(=O)C(c1cccnc1)N(C(=O)c1ccc(Cl)nc1)C1CCCC1 (configuration not stated)	-2%	7%[9.22 µM]	5.6µM*	.	.	-13%[10 µM]
O=C(Nc1ccc(F)cc1)c1ccccc1	-6%	-8%	6%	-12%	6%	-14%
COc1ccc2cc(CN(Cc3ccco3)Cc3nnnn3C3CCCCC3)c(=O)[nH]c2c1	1%	-8%	7.9µM*	-11%	?	-22%[10 µM]
COc1ccc(Cl)cc1NC(=O)c1cc(-c2ccccc2O)n[nH]1	-1%	3%	-13%	1.4µM*	?	.
CCCCOc1ccc(C(=O)N2CCC(C)CC2)cc1	2%	-28%	-10%	1µM*	6%	-11%
O=C1C=C(c2cccs2)C[C@H](c2ccccc2)[C@H]1n1nnc([N+](=O)[O-])n1	1%	-30%	7.9µM*	-15%	?	-6%[10 µM]
CC[n+]1ccc(/C=C2\Sc3ccccc3N2CCCS(=O)(=O)[O-])c2ccccc21	-7%	.	-11%	.	?	.
Oc1csc(Cc2nc(-c3ccccc3F)cs2)n1	-12%	-7%	18µM*	.	.	-7%
Cc1ccc(NNC(=O)c2cc(C(C)(C)C)nn2Cc2ccccc2)cc1	.	2%[9.22 µM]	15µM*	.	.	3%[10 µM]
CCOC(=O)/C(C#N)=C\C1=C(N2CCCC2)CC(C)(C)OC1	-2%	3%	14µM*	-21%	-4%	4%[1.9 µM]
COc1ccc(Nc2ncnc3ccccc23)c(OC)c1	-7%	5%	10µM*	?	-13%	-41%[10 µM]
CC/C(=N/Nc1ccccc1C)c1cnnc(SC)n1	-7%	-20%	7.9µM*	-22%	?	.
c1ccc(CSc2nnc(-c3ccco3)o2)cc1	.	-11%[9.22 µM]	.	.	.	-16%[10 µM]
Cc1ccc(S(=O)(=O)CCC(=O)c2ccc(O)cc2O)cc1	-1%	-85%	0.28µM*	-22%	?	-116%[10 µM]
CCOc1ccc(-c2c(=O)n(OCc3ccc([N+](=O)[O-])cc3)c3ccccc3[n+]2[O-])cc1	-3%	-9%	20µM*	-19%	?	6%[10 µM]
Cc1nc2sc(C(c3cccc(F)c3)N3CCC(C)CC3)c(O)n2n1 (configuration not stated)	-1%	-4%	-16%	-3%	5%	-12%
CCc1ccccc1NC(=O)c1ccc(-n2c(C)ccc2C)cc1	-1%	12%	-8%	16µM*	?	-14%
CCCC(C)NC(=O)CSc1nnc(-c2c[nH]c3ccccc23)o1 (configuration not stated)	2%	19%	-11%	.	6%[46 µM]	-5%[10 µM]
CN1CCN(c2ccc(C(=O)c3ccccc3)cc2[N+](=O)[O-])CC1	-2%	-5%	0%	-8%	-13%	13%[10 µM]
CCN(CC)S(=O)(=O)c1ccc(Oc2cccc(C(C)=O)c2)nc1	0%	5.6µM*	14µM*	-14%	?	7%
Cc1cc(C)nc(NC(=O)c2csnn2)c1	-3%	-7%	-18%	.	?	-5%
